An excerpt weighted towards active compounds, which were near 3.7% of everything screened.
GLP-1R agonist = GLP-1 receptor (human) agonism. P43220. HEK293 GLP-1R CRE-luciferase, luminescence, 4-6 h; cells express a hypersensitive GLP-1R form. Potency, µM (doses to about 45.6 µM), for inactives: at the top dose activation, most hits filed as activators. 380,000 tested, 0.007% active; further: % of control where 0% means no effect
Target sequence (P43220 whole entry, looked up): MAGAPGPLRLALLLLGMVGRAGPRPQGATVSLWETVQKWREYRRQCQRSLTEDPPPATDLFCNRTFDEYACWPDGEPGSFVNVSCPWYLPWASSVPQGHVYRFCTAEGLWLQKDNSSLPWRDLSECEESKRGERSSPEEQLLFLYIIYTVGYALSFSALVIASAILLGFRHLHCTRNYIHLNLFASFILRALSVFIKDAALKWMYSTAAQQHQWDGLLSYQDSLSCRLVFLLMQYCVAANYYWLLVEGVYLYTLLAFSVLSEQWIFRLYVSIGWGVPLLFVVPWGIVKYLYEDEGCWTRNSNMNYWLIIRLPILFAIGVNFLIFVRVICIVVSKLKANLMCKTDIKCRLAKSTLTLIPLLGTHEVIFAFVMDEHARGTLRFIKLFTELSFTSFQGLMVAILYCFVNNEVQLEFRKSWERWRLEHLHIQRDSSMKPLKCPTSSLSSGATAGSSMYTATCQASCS
S2 tox = reduces viability in counter-screen for ATXN expression inhibitors | 400,000 tested, 0.49% active | S2 cells (HEK-293 line with an ATXN2-luciferase reporter) viability, CellTiter-Fluor protease fluorescence, 24 h | Potency, µM (top dose mostly 56.7 µM), hits mostly cytotoxic; further: nearly all actives have a fitted effect of over 40% in size
HepG2 tox-1 = counter-screen for TGF-b inhibitors: cytotoxicity in HepG2 cells; Potency, µM (series often up to 46.1 µM), for the others: at the highest dose activity change, negative = cytotoxicity, usual class: cytotoxic; AID 588856; HepG2 CAGA-GFP viability, ATP luminescence, 18 h; 410,000 tested, 0.76% active
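CellTiter-Glo luminescence gave cytotoxicity after 18 hours at 37 degrees C. The cells were HepG2 CAGA-GFP in 1% FBS DMEM, stimulated with 500 pg/mL TGF-beta after compound addition. %Activity was normalised to no-cell wells (complete cell-killing) and DMSO (no toxicity), and curves were fitted and classified.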
GLP-1R inv ag = inverse agonists of human GLP-1 receptor; P43220; HEK293 GLP-1R CRE-luciferase, luminescence, 24 h; GLP-1R form is constitutively active; Potency, µM (highest dose often 38.3 µM), without a hit: at the top dose activity change, negative = inhibition, usual class: inhibitors; 410,000 tested, 1.6% active; AID 624417; further: on the % scale 0 is the no-effect control and ±100 the full control effect; nearly all actives have a fitted effect of over 55% in size
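qHTS in 1536-well format: reporter HEK293 cells expressing constitutive GLP-1R activity in DMEM + 10% Nu serum, 24 hr with compounds at 37 deg C, luminescence read after 12 min with detection reagent.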
TGFb SMAD3 inh = blocks TGF-b signaling; HepG2 CAGA-GFP TGF-b/SMAD3 reporter, GFP fluorescence, 18 h; TGF-beta stimulated, 500 pg/mL final; Potency, µM (titrated, usually from 46.1 µM), without a hit: at the highest dose activity, negative = inhibition, usual class: inhibitors; 410,000 tested, 1.2% active; further: on the % scale 0 is the no-effect control and ±100 the full control effect; nearly all actives have a fitted effect of over 65% in size
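TGF-beta reporter screen: HEPG2 CAGA-GFP, 1% FBS, 500 pg/mL TGF-beta final, 18 h; per-cell GFP summed per well; curves fitted and categorized by class.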
ATXN2 expr inh = ATXN2 expression inhibition; HEK-293 ATXN2-luciferase reporter, luminescence, 24 h; Potency, µM (doses to about 57 µM), inactives show at the top dose activity change, negative = inhibition, most hits filed as inhibitors; 360,000 tested, 0.72% active; further: on the % scale 0 is the no-effect control and ±100 the full control effect; nearly all actives have a fitted effect of over 55% in size
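ATXN2-luciferase reporter cells (luciferase flanked by upstream and downstream ATXN2 gene portions) were treated 24 h at 37 °C with compounds at up to 57 uM. SteadyGlo luminescence gave expression; GF-AFC fluorescence gave viability.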
TGFb confirm = TGF-b pathway inhibition, cherry-pick retest. shares compounds with TGFb SMAD3 inh. HepG2 CAGA-GFP TGF-b reporter, GFP fluorescence, 18 h; cells stimulated with TGF-beta, 500 pg/mL. Potency, µM (doses to about 46.1 µM), inactives show at the highest dose activity, negative = inhibition, hits mostly inhibitors. 1,600 tested, 63% active. AID 720534; further: on the % scale 0 is the no-effect control and ±100 the full control effect; nearly all actives have a fitted effect of over 65% in size
HepG2 tox-2 = HepG2 cytotoxicity, TGF-b inhibitor counterscreen; shares compounds with TGFb SMAD3 inh; HepG2 CAGA-GFP viability, ATP luminescence, 18 h; cells stimulated with TGF-beta, 500 pg/mL; Potency, µM (highest dose often 46.1 µM), for the others: top-dose activity, negative = cytotoxicity, hits mostly inhibitors; 1,600 tested, 27% active; AID 720535; further: on the % scale 0 is the no-effect control and ±100 the full control effect; nearly all actives have a fitted effect of over 70% in size
CCL64 TGFb inh = orthogonal confirmation of TGF-b inhibitors in CCL64 cells. shares compounds with TGFb SMAD3 inh. CCL64 CAGA-GFP reporter, TGF-b stimulated, GFP fluorescence, 18 h. Potency, µM (doses to about 46.1 µM), inactives show top-dose activity, negative = inhibition, usual class: inhibitors. 1,600 tested, 41% active. AID 720536; further: nearly all actives have a fitted effect of over 65% in size
TGFb COP inh = TGF-b inhibition validated with COP promoter | shares compounds with TGFb SMAD3 inh | HepG2 COP-GFP TGF-b reporter, GFP fluorescence, 18 h; cells stimulated by added recombinant TGF-beta | Potency, µM (highest dose often 46.1 µM), for the others: top-dose activity, negative = inhibition, actives largely listed as inhibitors | 1,600 tested, 3% active | AID 720537; further: nearly all actives have a fitted effect of over 70% in size
* hit, by the source's call; i = inactive; ? = inconclusive; . = no result given. The call rests on the fitted dose curve; in most records, active means well fitted curve in the direction sought with a large enough effect; inconclusive means small, poorly fitted or top-dose-only effect, or another doubt; inactive means no such curve, though single readings can be large; an effect the other way counts as inactive or inconclusive. Potency means the concentration at half of the fitted maximal effect.

SMILES	GLP-1R agonist	S2 tox	HepG2 tox-1	GLP-1R inv ag	TGFb SMAD3 inh	ATXN2 expr inh	TGFb confirm	HepG2 tox-2	CCL64 TGFb inh	TGFb COP inh
C=C/C(C)=C/CC1C(=C)CCC2C(C)(C(=O)O)CCCC12C (stereo not drawn)	-0.4%	i	-16.4%	-4.2%	-13.7%	4.0%	.	.	.	.
CCSCCc1nnc(NC(=O)Nc2cccc(C(F)(F)F)c2)s1	-4.4%	i	-35.2%	?	4.47µM*	?	5.17µM*	?	7.31µM*	104.1%
NC(Cc1ccc(F)cc1)c1csc(Nc2ccc(C(F)(F)F)cn2)n1 (stereo not drawn)	-4.2%	.	-111.1%	?	10µM*	?	?	?	?	-26.6%
CCC1Oc2ccc(C)cc2N(CC(=O)N(Cc2ccc(C)o2)C2CCCC2)C1=O (stereo not drawn)	-17.4%	i	3.3%	4.47µM*	17.8µM*	-4.0%	11.6µM*	-26.0%	?	-2.5%
CC(C)C[C@H]1CNC(=S)N1C[C@H]1CCCN1C[C@H](CC(C)C)N1C[C@H](Cc2ccc(O)cc2)N(CC2CCCCCC2)C1=S	9.6%	22.4µM*	11.2µM*	?	6.31µM*	?	?	?	?	90.6%
COCCN1CN(S(=O)(=O)c2ccccc2)c2nc3ccccc3nc21	4.6%	i	0.0%	6.7%	11.2%	3.4%	.	.	.	.
COc1ccc(C(=O)N(Cc2ccc(N(C)C)cc2)Cc2ccco2)cc1Cl	.	.	-22.2%	?	.	.	.	.	.	.
O=C(Nc1ccccc1Cc1ccccc1)c1ccccc1NS(=O)(=O)c1ccc(Cl)s1	-14.7%	i	-25.3%	?	4.47µM*	?	5.8µM*	10.3µM*	9.2µM*	80.4%
O=C(Nc1ccc(Br)cc1)c1cc(Br)c(Br)s1	-0.1%	.	.	.	.	.	.	.	.	.
O=C(NNC(=S)NC(=O)c1ccccc1Cl)c1cccc([N+](=O)[O-])c1	1.9%	i	-35.0%	0.6%	-0.8%	-35.8%	.	.	.	.
CCOC(=O)c1nn(-c2ccccc2)c(=O)c2c(N)scc12	1.4%	i	-98.0%	5.0%	-19.2%	-13.2%	.	.	.	.
CCCC[C@@H]1CCCO[C@@](C(=O)NCCOC)(C(F)(F)F)C1	.	.	3.5%	.	-3.3%	.	.	.	.	.
O=C(CCS(=O)(=O)c1cccs1)Nc1ccc(C(=O)Nc2ccccc2F)cc1	.	i	-23.8%	-7.9%	-3.6%	4.0%	.	.	.	.
CNCc1nc(-c2ccc[nH]2)c2cc(Cl)ccc2n1	.	.	-35.1%	.	1.1%	.	.	.	.	.
COc1cccc(CNC(=O)c2c(OC)cc(=O)n3c2CCN(C(=O)c2ccc(C)s2)CC3)c1	.	i	.	.	.	.	.	.	.	.
COc1cccc(-c2cnc3c(NC=O)cc(-c4cccc(NC(C)=O)c4)cn23)c1	18.7%	i	-2.7%	?	7.08µM*	-38.9%	5.8µM*	?	14.6µM*	56.4%
Cc1nc2cc(-c3cccc(F)c3)nn2c(C)c1CCC(=O)NC(C)c1ccc2c(c1)OCCO2 (stereo not drawn)	7.0%	i	-18.0%	?	?	?	?	-28.6%	29.1µM*	10.7%
O=C(c1ccc2c(c1)OCO2)C1CCCN(Cc2ccc(OC(F)F)cc2)C1 (stereo not drawn)	11.4%	i	-37.6%	?	?	.	?	?	?	11.9%
O=S(=O)(c1ccc2ccccc2c1)N1CCN(C2Cc3ccccc3C2)CC1	8.1%	i	-14.8%	3.1%	5.01µM*	-11.8%	-22.7%	5.0%	11.2%	1.1%
CCOc1ccc(NC(=O)CSCc2cnn(-c3ccccc3)c2-n2cccc2)cc1	0.1%	i	-1.9%	0.0%	?	-5.2%	.	.	.	.
O=C(CCC1CCCC1)N1CCc2c([nH]c3ccccc23)C1c1ccc(F)cc1 (stereo not drawn)	.	.	-32.1%	?	?	.	.	.	.	.
O=C(NCc1cccnc1)c1cc(Sc2cccc(Cl)c2)nc2ccccc12	0.0%	i	-14.4%	?	11.2µM*	-18.7%	?	-28.9%	?	26.7%
COCCNC(=O)/C(C#N)=C/c1ccc(O)c([N+](=O)[O-])c1	0.4%	i	23.9%	6.7%	-5.1%	.	.	.	.	.
S=C(NCCCc1cnc[nH]1)NCCCN(Cc1ccccc1)c1ccc(Br)cn1	-0.5%	i	-56.5%	.	?	0.0%	.	.	.	.
COc1ccc(CN2C[C@H](Sc3nc4ccccc4[nH]3)C[C@H]2C(=O)N(C)C)c2ccccc12	.	i	.	.	.	.	.	.	.	.
CC(C)C[C@H]1CN=C(Nc2ccccc2)N1CCc1ccc(F)cc1	-1.6%	i	-32.8%	?	8.91µM*	-14.4%	7.31µM*	?	18.4µM*	59.9%
O=C(Nc1ccccc1)Nc1ncc([N+](=O)[O-])s1	-3.0%	22.4µM*	-22.9%	?	3.16µM*	?	13µM*	?	18.4µM*	87.3%

High-throughput results from PubChem.
